About 83,000 compounds went through this panel and 20% of them were active in at least one assay; those are over-represented in the sample as a whole.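 In brief: 96-well plates, 48 h treatment, single concentration, percent growth endpoint.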 Active and inactive are the calls of the source. How the source made its calls: active means growth percent below 10; inactive means the rest.
Legend:
Assay in all cases: NCI-60 one-dose screen, 48 h (100 = growth as untreated, 0 = no growth, -100 = all killed)
Settings in all cases: 10 µM unless noted
SK-MEL-2 melanoma = tested on: SK-MEL-2 melanoma
EKVX NSCLC = tested on: EKVX NSCLC
SN12C renal = tested on: SN12C renal
UO-31 renal = tested on: UO-31 renal
TK-10 renal = tested on: TK-10 renal
ACHN renal = tested on: ACHN renal
CAKI-1 renal = tested on: CAKI-1 renal
A498 renal = tested on: A498 renal
CCRF-CEM leukemia = tested on: CCRF-CEM leukemia
MOLT-4 leukemia = tested on: MOLT-4 leukemia

Measured: growth

C[n+]1cc2cc(C(N)=O)[nH]c3c(=N)c(Cl)c(N)c1c23
inactive: SK-MEL-2 melanoma 96.1% | EKVX NSCLC 101% | SN12C renal 53.6% | UO-31 renal 81.1% | TK-10 renal 73.9% | ACHN renal 39% | CAKI-1 renal 79.9% | A498 renal 71.9% | CCRF-CEM leukemia 37.6%

O=C(CC(SCc1ccccc1)c1ccccc1)c1ccccc1 (stereo not given)
inactive: SK-MEL-2 melanoma 120% | EKVX NSCLC 82.4% | SN12C renal 98.8% | UO-31 renal 84.7% | TK-10 renal 87.3% | ACHN renal 99.6% | CAKI-1 renal 95.8% | A498 renal 81.8% | CCRF-CEM leukemia 95.9%

C#CCOc1nc(C)cc(C)c1C#N
inactive: SK-MEL-2 melanoma 111% | EKVX NSCLC 97.1% | SN12C renal 104% | UO-31 renal 86.5% | TK-10 renal 95.9% | ACHN renal 99.7% | CAKI-1 renal 90.6% | A498 renal 87.7% | CCRF-CEM leukemia 109%

COC(=O)[C@]12CC[C@@H](C)[C@H](C)[C@@H]1C1=CC[C@@H]3[C@@]4(C)C(C=O)=C[C@@](C)(COC(C)=O)C4=CC[C@@]3(C)[C@]1(C)CC2
inactive: EKVX NSCLC 12.7% | CAKI-1 renal 13.7% | A498 renal 14.6%
active: SK-MEL-2 melanoma -45.1% | SN12C renal 9.9% | UO-31 renal -9.5% | TK-10 renal -8.72% | ACHN renal -16% | CCRF-CEM leukemia -14.7%

NC(=O)c1ccc[n+](Cc2ccc(Cl)cc2Cl)c1
inactive: SK-MEL-2 melanoma 95.7% | EKVX NSCLC 107% | SN12C renal 101% | UO-31 renal 99.8% | TK-10 renal 88.4% | ACHN renal 109% | CAKI-1 renal 107% | A498 renal 99.8% | CCRF-CEM leukemia 97.4%

O=Cc1ccc(O)c2ncccc12
inactive: SK-MEL-2 melanoma 71.2% | EKVX NSCLC 66.1% | SN12C renal 35.2% | UO-31 renal 34.8% | TK-10 renal 94% | ACHN renal 110% | CAKI-1 renal 48.6% | A498 renal 106%
active: CCRF-CEM leukemia -40.7%

O=S(=O)(Nc1cccc(Cl)c1)c1ccc(-c2cnc(C3CC3)o2)cc1
inactive: SK-MEL-2 melanoma 58.8% | EKVX NSCLC 35.1% | SN12C renal 39.7% | UO-31 renal 35.5% | TK-10 renal 45.9% | ACHN renal 37.1% | CAKI-1 renal 29.8% | CCRF-CEM leukemia 12.8%
active: A498 renal -3.4%

COc1cccc(-c2nn(-c3ccccc3)cc2-c2ccnc(NCCCNC(=O)c3cccc(C(F)(F)F)c3)c2)c1
inactive: SK-MEL-2 melanoma 33.4% | EKVX NSCLC 48.9% | SN12C renal 45.5% | UO-31 renal 10.9% | TK-10 renal 26.9% | ACHN renal 31.7% | CAKI-1 renal 51.4% | A498 renal 43.6% | CCRF-CEM leukemia 21.5%

COc1cccc(-c2nn(-c3ccccc3)cc2-c2ccnc(NCCNC(=O)c3ccccc3)c2)c1
inactive: SK-MEL-2 melanoma 84.7% | EKVX NSCLC 66.6% | SN12C renal 71.4% | UO-31 renal 49.7% | TK-10 renal 90.1% | ACHN renal 74.1% | CAKI-1 renal 68% | A498 renal 46.6% | CCRF-CEM leukemia 48.7%

C=C1C(=O)O[C@H]2[C@H]1CC/C(CNC(=O)/C=C/c1ccc(Cl)cc1Cl)=C\CC[C@@]1(C)O[C@@H]21
active: SK-MEL-2 melanoma -13.8% | EKVX NSCLC -35.8% | SN12C renal -43.4% | UO-31 renal -90.2% | TK-10 renal -88.8% | ACHN renal -79.9% | CAKI-1 renal -31.2% | A498 renal -3.46% | CCRF-CEM leukemia -30.7%

CN1CCN(CCCOc2ccc3nc(Nc4ccc(F)c(F)c4)ccc3c2)CC1
inactive: SK-MEL-2 melanoma 54.4% | EKVX NSCLC 61.7% | SN12C renal 68% | UO-31 renal 47.4% | TK-10 renal 41.7% | ACHN renal 44.3% | CAKI-1 renal 73.3% | A498 renal 33.4% | CCRF-CEM leukemia 17.2%

COc1ccc(N2CCN(c3nc(-c4cc(OC)c(OC)c(OC)c4)nc4ccccc34)CC2)cc1
inactive: SK-MEL-2 melanoma 93.6% | EKVX NSCLC 85% | SN12C renal 90.1% | UO-31 renal 69.9% | TK-10 renal 113% | ACHN renal 90.6% | CAKI-1 renal 84.1% | A498 renal 79.5% | CCRF-CEM leukemia 91.3%

COc1cccc(-c2nn(-c3ccccc3)cc2-c2ccnc(NCCNC(=O)Nc3ccccc3)c2)c1
inactive: SK-MEL-2 melanoma 46.8% | EKVX NSCLC 71.1% | SN12C renal 54% | UO-31 renal 39% | TK-10 renal 73.8% | ACHN renal 68.9% | CAKI-1 renal 64.9% | A498 renal 43.8% | CCRF-CEM leukemia 54.7%

Cc1cc(NCc2cc(Nc3ccnc4cc(Cl)ccc34)ccc2F)nc(N2CCSCC2)n1
inactive: SK-MEL-2 melanoma 47.6% | EKVX NSCLC 58.7% | SN12C renal 34.9% | CAKI-1 renal 60.9% | A498 renal 45%
active: UO-31 renal -10.2% | TK-10 renal -58.3% | ACHN renal -81.4% | CCRF-CEM leukemia -10.4%

CN(C)CC1C(=O)O[C@H]2[C@H]1CC/C(COC(=O)c1cc3ccccc3[nH]1)=C\CC[C@@]1(C)O[C@@H]21 (stereo not given in full)
active: SK-MEL-2 melanoma -55% | EKVX NSCLC -27.4% | SN12C renal -22.1% | UO-31 renal -92.7% | TK-10 renal -89.2% | ACHN renal -82.4% | CAKI-1 renal -14.4% | A498 renal 5.21% | CCRF-CEM leukemia 1.08%

COc1cc(-c2nn(-c3ccccc3)cc2-c2ccnc(NCCNS(=O)(=O)c3ccc(Cl)cc3)n2)ccc1Cl
inactive: SK-MEL-2 melanoma 61.2% | EKVX NSCLC 37% | SN12C renal 26.8% | UO-31 renal 21.2% | TK-10 renal 43% | ACHN renal 15.4% | CAKI-1 renal 28.9% | A498 renal 32% | CCRF-CEM leukemia 35.8%

COC(=O)/C=C1\S/C(=N\NS(=O)(=O)c2ccc(C)cc2)N(c2ccccc2)C1=O
inactive: SK-MEL-2 melanoma 107% | EKVX NSCLC 100% | SN12C renal 98.6% | UO-31 renal 90.8% | TK-10 renal 109% | ACHN renal 104% | CAKI-1 renal 96.6% | A498 renal 80.6% | CCRF-CEM leukemia 101% | MOLT-4 leukemia 93.9%

COc1ccc2c(c1)O/C(=C\c1cccc(OCC(=O)Nc3nc4ccccc4s3)c1)C2=O
inactive: SK-MEL-2 melanoma 91.8% | EKVX NSCLC 100% | SN12C renal 43.7% | TK-10 renal 132% | ACHN renal 98.2% | A498 renal 110% | MOLT-4 leukemia 18.4%
active: UO-31 renal -61.3% | CAKI-1 renal -88.3% | CCRF-CEM leukemia -61.4%

Cc1cc(N2CCCC2)nc(NCc2cc(Nc3ccnc4cc(Cl)ccc34)ccc2F)n1
inactive: EKVX NSCLC 11.1% | CAKI-1 renal 28.5%
active: SK-MEL-2 melanoma -79.6% | SN12C renal -58.8% | UO-31 renal -59.1% | TK-10 renal -56.7% | ACHN renal -72.3% | A498 renal -25.2% | CCRF-CEM leukemia -32.1%

Cc1cc(NCCCCNc2ccnc3cc(Cl)ccc23)nc(Nc2ccc(C(=O)N3CCCC3)cc2)n1
inactive: SK-MEL-2 melanoma 91.2% | EKVX NSCLC 79% | SN12C renal 70.4% | UO-31 renal 75.4% | TK-10 renal 115% | ACHN renal 60.7% | CAKI-1 renal 97.1% | A498 renal 62.6%
active: CCRF-CEM leukemia 2.01%

O=C1c2cccc(NCCN=Cc3cc([N+](=O)[O-])ccc3O)c2C(=O)c2c(NCCN=Cc3cc([N+](=O)[O-])ccc3O)cccc21
inactive: SK-MEL-2 melanoma 96% | EKVX NSCLC 87.5% | SN12C renal 40.5% | UO-31 renal 76.5% | TK-10 renal 114% | ACHN renal 70.7% | CAKI-1 renal 56.7% | A498 renal 80.9% | CCRF-CEM leukemia 32.5%
active: MOLT-4 leukemia 4.21%

O=c1[nH]c2ccccc2n1C1CCN(CCOc2ccccc2)CC1
inactive: SK-MEL-2 melanoma 83.3% | EKVX NSCLC 99.7% | SN12C renal 97.3% | UO-31 renal 64.6% | TK-10 renal 98.7% | ACHN renal 90.9% | CAKI-1 renal 98.8% | A498 renal 63.7% | CCRF-CEM leukemia 74.3% | MOLT-4 leukemia 86.4%

O=C(Nc1cccc(C(F)(F)F)c1)Nc1cccc(C(F)(F)F)c1
active: SK-MEL-2 melanoma -28.5% | SN12C renal 2.57% | UO-31 renal 4.46% | TK-10 renal -0.607% | ACHN renal 5.92% | A498 renal -18.2% | CCRF-CEM leukemia 2.44%
inactive: EKVX NSCLC 13.8% | CAKI-1 renal 16.4%

CCc1ccccc1-n1c(-c2ccc(Cl)cc2)cc(-c2ccc(Cl)cc2)c(C#N)c1=O
inactive: SK-MEL-2 melanoma 103% | EKVX NSCLC 87.5% | SN12C renal 92.3% | UO-31 renal 75.3% | TK-10 renal 94.5% | ACHN renal 98.8% | CAKI-1 renal 90.2% | A498 renal 94.9% | CCRF-CEM leukemia 34.4% | MOLT-4 leukemia 31.8%

O=C1/C(=C/c2ccc(Br)cc2)C=C(c2ccccc2)N1CCc1ccccc1
inactive: SK-MEL-2 melanoma 66% | EKVX NSCLC 40.1% | SN12C renal 50.1% | UO-31 renal 45% | TK-10 renal 12.6% | ACHN renal 13% | CAKI-1 renal 64.3% | A498 renal 50.8% | CCRF-CEM leukemia 101%

COc1cc(C2CC(c3ccc(Nc4ccnc5cc(Cl)ccc45)cc3)=NN2C=O)cc(OC)c1OC (stereo not given)
inactive: SK-MEL-2 melanoma 97.4% | EKVX NSCLC 76.7% | SN12C renal 86.7% | UO-31 renal 61.9% | TK-10 renal 92.8% | ACHN renal 87.5% | CAKI-1 renal 86.7% | A498 renal 93.2% | CCRF-CEM leukemia 58% | MOLT-4 leukemia 43.1%

Reference: PubChem BioAssay (NCI)
